ClpP mod = qHTS Assay for Activators of ClpP. ATP-dependent Clp protease proteolytic subunit (Bacillus subtilis (strain 168)), P80244. purified B. subtilis ClpP, FRET peptide cleavage, 20 min. Potency, µM (highest dose often 57.5 µM). 1.9% of 340,000 active; active means well fitted falling curve with a large enough effect; inconclusive means small, poorly fitted or top-dose-only effect; inactive means no such curve, though single readings can be large or run the other way; further: the source files actives as falling curves though it sought activators and does not explain the sign; nearly all actives have a fitted effect of over 65% in size
Target sequence (P80244 whole entry, looked up): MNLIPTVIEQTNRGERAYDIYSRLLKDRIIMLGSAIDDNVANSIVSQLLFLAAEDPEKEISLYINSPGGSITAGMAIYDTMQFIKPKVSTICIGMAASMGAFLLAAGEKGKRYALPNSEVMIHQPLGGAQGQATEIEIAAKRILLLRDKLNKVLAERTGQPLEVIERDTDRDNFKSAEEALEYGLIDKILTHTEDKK
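ClpP 10 microg/mL final, pH 8 Tris/KCl buffer with BSA, glycerol, Tween-20; compound pinned in; FRET-FV substrate; RT 20 min; Ex320/Em430; ΔFRET vs ADEP 5.8 microM, DMSO, no enzyme.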
RORgamma inh = inhibitors of mouse ROR gamma transcriptional activity; P51450; Drosophila S2 Gal4-RORgamma UAS-luciferase reporter, 20 h; Potency, µM (series often up to 53.6 µM), usual class: inhibitors; 5.4% of 310,000 active; AID 2551; further: nearly all actives have a fitted effect of over 60% in size
Target sequence (P51450 whole entry, looked up, the tested form may be a part): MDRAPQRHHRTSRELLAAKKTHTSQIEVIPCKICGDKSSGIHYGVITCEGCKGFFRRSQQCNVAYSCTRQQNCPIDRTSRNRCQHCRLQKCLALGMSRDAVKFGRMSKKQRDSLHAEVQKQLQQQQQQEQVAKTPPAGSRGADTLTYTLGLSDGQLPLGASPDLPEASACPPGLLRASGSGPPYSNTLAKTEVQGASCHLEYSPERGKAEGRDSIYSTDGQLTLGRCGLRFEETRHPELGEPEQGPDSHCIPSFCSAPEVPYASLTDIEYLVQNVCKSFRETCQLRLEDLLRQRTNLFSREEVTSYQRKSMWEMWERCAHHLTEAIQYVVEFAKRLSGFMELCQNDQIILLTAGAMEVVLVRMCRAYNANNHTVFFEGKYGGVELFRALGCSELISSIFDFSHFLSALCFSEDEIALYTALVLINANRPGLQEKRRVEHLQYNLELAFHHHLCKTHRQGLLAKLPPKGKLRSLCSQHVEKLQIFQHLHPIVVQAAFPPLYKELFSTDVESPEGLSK
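Drosophila Schneider cells stably carrying a metallothionein-driven Gal4 DBD–ROR gamma fusion and a UAS-Photinus luciferase reporter were exposed to compound for 1 hr, then induced with copper sulfate (700 uM final) for 20 hr at ambient temperature before luminescence reading.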
Sfp inh = Sfp phosphopantetheinyl transferase inhibition; 3.5% of 310,000 active; Potency, µM, most hits filed as inhibitors; Biochemical Sfp PPTase activity, qHTS; AID 1490; Q9F4F7;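 further: the enzyme is Sfp with the accession as filed and its product quenches rhodamine fluorescence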
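After 15 min at room temperature with compound, 15 nM Sfp received 5 uM rhodamine-CoA plus 12.5 uM BHQ-2-ybbR (50 mM Hepes pH 7.6, 10 mM MgCl2). Rate came from the fluorescence difference over 30 min, ex 525/em 598 nm.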
Epigenetic reg = derepresses silenced GFP reporter in murine cells; murine LDR cells, GFP reporter derepression, 30 h; Potency, µM (doses to about 53.9 µM), usual class: activators; 0.2% of 280,000 active; further: nearly all actives have a fitted effect of over 60% in size
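Reporter derepression read as number of fluorescent GFP-positive objects, 20-120 um in size, counted by laser-scanning cytometer. Mouse LDR line with an epigenetically silenced CMV-GFP locus; compound incubation 30 h, 37 C.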
VP16 counter = counter-screen for ROR gamma inhibitors: Gal4-VP16 reporter; Drosophila S2 Gal4-VP16 UAS-luciferase, luminescence, 20 h; Potency, µM (highest dose often 53.6 µM), most hits filed as inhibitors; 3.5% of 310,000 active;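 further: Gal4-VP16 expression switched on by copper sulfate through the metallothionein promoter; nearly all actives have a fitted effect of over 50% in size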
PINK1 expr mod = PINK1 expression modulation; PINK1 immunofluorescence, high-content cytometry, 24 h; AID 624263; Potency, µM (series often up to 76.6 µM), actives largely listed as activators; 0.2% of 410,000 active; active means well fitted activation curve with a large enough effect; inconclusive means small, poorly fitted or top-dose-only effect; cell line not stated here; further: nearly all actives have a fitted effect of over 65% in size
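A stable cell line was treated with compounds at 5 concentrations for 24 hours, with CCCP as control. PINK1 levels and mitochondrial localization were measured by immunofluorescence with mitochondrial, cell and nuclear markers after fixation, read by laser-scanning cytometry.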
Numbers stand for hits; i = inactive; ? = inconclusive; nt = no result given; ! = a repeat was not active; [ ] = dose if it differs, or a comment. Compounds with a hit are over-represented: about 8.1% of the library has one in this group of screens. Unless noted, the call rests on the fitted dose curve; in most records, active means well fitted curve in the direction sought with a large enough effect; inconclusive means small, poorly fitted or top-dose-only effect, or another doubt; inactive means no such curve, though single readings can be large; an effect the other way counts as inactive or inconclusive.

SMILES	ClpP mod	RORgamma inh	Sfp inh	Epigenetic reg	VP16 counter	PINK1 expr mod
COc1ccc(S(=O)(=O)N(CC(=O)Nc2cccc(C(F)(F)F)c2)c2ccc(C)cc2)cc1	i	nt	nt	i	nt	i
CC1(C)Cc2nc3sc4c(N(CCO)CCO)ncnc4c3cc2CO1	14µM	i	i	i	i	i
CCOC(=O)c1cc2c(N)c(C(=O)c3ccc(Br)cc3)sc2[nH]c1=O	i	i	28µM	i	i	i
Nc1nc(=S)c2ncn([C@@H]3O[C@H](CO)[C@@H](O)[C@H]3O)c2[nH]1	i	nt	nt	nt	nt	i
c1ccc2c(c1)ccc1[nH]c3c(c12)CCCC3	18µM	nt	nt	nt	nt	i
Cc1ccc(-c2csc3ncnc(SCC(N)=O)c23)cc1	nt	1.6µM	i	i[10.1 µM]	i[10 µM]	i
CC(=O)c1cc2c(cc1NC(=O)C1CC=CCC1C(=O)O)OCO2 (stereo unspecified)	i	i	i	i	i	i
COc1cc(/C=C2\SC(N)=NC2=O)cc(Cl)c1O	i	i	i	nt	i	i
CCC(C)c1ccc(NC(=S)NC(C)C2CCCO2)cc1 (stereo unspecified)	i	6.3µM	i	i	18µM	i
CC1(C)CC(=O)c2c(nc3ccccc3c2N)C1	32µM	i	i	i	?	i
O=C(Nc1cccc(Cl)c1)Nc1ccccc1OCc1cc(=O)n2ccccc2n1	i	nt	nt	i	nt	i
FC(F)(F)c1cccc(NC(=S)NCc2ccccn2)c1	i	3.5µM	i	i	7.1µM	i
Cc1nnc(SCC2=C(C(=O)O)N3C(=O)C(NC(=O)Cn4ncc(Cl)c4C)C3SC2)s1 (stereo unspecified)	nt	i	28µM	i	i	i
Cn1c(=O)n(C)c2cc(N3CCOCC3)c(NC(=O)c3ccc(Cl)cc3)cc21	i	nt	nt	i	nt	i
O=C(c1cc(-c2ccco2)on1)N1CCc2ccccc2C1	i	i	44.7µM	i	i	i
COc1ccc(OC)c(NC(=O)c2oc(=O)c3ccccc3c2-c2ccccc2)c1	i	nt	nt	i	nt	i
Cc1cccc(C)c1Nc1c(-c2ccccn2)nc2ccccn12	i	11µM	i	i	i	?
COc1ccc(-n2c(COc3cccc(C)c3)n[nH]c2=S)cc1	nt	3.5µM	i	nt	5µM	i
Cc1cccc(C)c1OCC(=O)Nc1ccc2c(c1)OCCO2	i	i	i	nt	2.2µM	i
Cc1ccc(NC(=S)NCCCN2CCOCC2)cc1C	i	i	i	i	i	i
CNC(=S)N1CCN(c2nc(-c3ccc(F)cc3)cs2)CC1	i	nt	i	nt	nt	i
CC(C)Cn1c(=O)c2sccc2n2c(CCCC(=O)NC3CCCCC3)nnc12	i	nt	nt	i	nt	i
COc1ccccc1-n1c(-c2ccco2)n[nH]c1=S	nt	i	i	nt	i	i
Cc1cc(C)cc(NC(=O)Nc2cccs2)c1	i	nt	nt	i	nt	i
Cc1ccccc1-c1nnc(SCC(=O)N(C)C2CCCCC2)o1	i	nt	nt	i	nt	i
SMILES	ClpP mod	RORgamma inh	Sfp inh	Epigenetic reg	VP16 counter	PINK1 expr mod
CN(C)c1ncc2nc(-c3cccs3)c(=O)n(C[C@H]3CCCO3)c2n1	nt	i	i	nt	i	i
COCCN1CCN(c2cc(-c3ccccc3)nc3cc(-c4cccc(F)c4)nn23)CC1	25µM	?	?	i	i	i
CC(Sc1cn(CCNC(=O)c2ccccc2F)c2ccccc12)c1ccccc1 (stereo unspecified)	i	nt	nt	i	nt	i
CCC(=O)Nc1c(-c2cccs2)c(=O)c2ccccc2n1C	i	i	89µM	i	i	i
OC(c1ccc2c(c1)CN(Cc1c[nH]c3ccccc13)CCO2)c1ccccn1 (stereo unspecified)	nt	nt	nt	nt	nt	i
O=C(Cc1ccccc1)NC(=S)Nc1ccc2oc(-c3ccccc3)nc2c1	nt	7.1µM	i	i	7.1µM	nt
CCOc1ccc2oc(-c3ccccc3)c(C(=O)N(C)C)c2c1	25µM	i	i	i	i	i
O=c1oc2ccc(Cl)cc2cc1-c1nc(-c2cccs2)no1	i	nt	nt	i	nt	i
COc1ccc(CCn2c(-c3ccc(C(C)(C)C)cc3)n[nH]c2=S)cc1OC	nt	3.2µM	i	i	i	i
Cc1ccc(-n2ncc3c(=O)n(-c4ccc(C)c(C)c4)c(C)nc32)cc1	i	i	i	i	?	i
Cc1cccc(N=C2NN=C(c3ccc4c(c3)OCCO4)CS2)c1	i	7.9µM	i	i	?	i
O=C(NCC1Cc2cccc(-c3cccnc3)c2O1)c1ccc2cc[nH]c2c1 (stereo unspecified)	nt	nt	nt	nt	nt	i
CCOc1ccc(S(=O)(=O)N2CCN(c3nc(-c4ccccc4)nc4ccccc34)CC2)cc1	?	nt	nt	nt	nt	i
Cc1ccc(-c2nnn(CC(=O)N(Cc3ccc(F)cc3)C(C(=O)NC3CCCC3)c3ccncc3)n2)o1 (stereo unspecified)	i	i	40µM	?	i	i
COC(=O)c1c(OCc2ccccc2)cc(=O)n2c1CCN(Cc1cccc(C)n1)CC2	nt	nt	nt	nt	nt	i
O=C(CCN1C(=O)/C(=C/c2ccccc2Cl)SC1=S)N1CCCC1	nt	8.9µM	i	nt	i	i
N#CC1=C(N)NC(SCC(=O)c2ccc(Cl)cc2)=C(C#N)C12CCCC2	i	?	50µM	i	?	i
C=CCS(=O)(=O)N1CCCC(N2CCN(c3ccccc3OC)CC2)C1 (stereo unspecified)	i	i	i	nt	i	i
CC1=CC(C)(C)NC(=S)N1c1ccc([N+](=O)[O-])cc1	nt	nt	nt	nt	nt	i
COc1ccc(NC(=O)CC2C(=O)N(c3ccc(Cl)cc3)C(=S)N2CCc2ccccn2)cc1 (stereo unspecified)	i	i	i	i	?	28µM
O=C(c1cnccn1)N1CCC2(CC1)CN(c1ccccc1)C2	nt	i	i	nt	i	i
Cc1ccc(C(=O)NCCCc2ccccc2)c(Cl)c1	nt	11.2µM	i	nt	i	i
CCN1CCN(Cc2ccc(NC(=O)c3ccc(C)c(NC(=O)c4nccnc4N)c3)cc2C(F)(F)F)CC1	i	i	89µM	i	i	i
Cc1[nH]c2ccccc2c1C(=O)COC(=O)c1ccccc1SCC(=O)N1CCCC1	i	nt	nt	nt	nt	i
C=CCn1c(=O)c(C(=O)NCCc2ccccc2)c(O)c2ccccc21	i	14µM	i	i	?	nt
COc1ccc(Cc2nnc(NC(=O)c3c(-c4ccccc4)noc3C)s2)cc1	i	16µM	i	i	?	i
CCNc1nc(OCC)nc(N2CCC(Cc3ccccc3)CC2)n1	i	5.6µM	i	i	4µM	i
CN1C(=S)SC(N(O)C(=O)Nc2cccc3ccccc23)C1(C)C (stereo unspecified)	31.6µM	i	i	i	i	i
CCCc1cc(=O)oc2cc(C)cc(OCC(=O)NC3CC3)c12	i	i	i	nt	i	i
O=C(c1ccc(S(=O)(=O)N2CCCC2)cc1)N1CCC(CN2C(=O)c3cccc4cccc(c34)C2=O)CC1	nt	?	i	i	i	i

Bioassay records (PubChem)
